Reference: PubChem BioAssay
Active and inactive are the calls of the source.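 How the source made its calls, unless noted: active means thallium flux through the channel raised or lowered by more than 3 SD from vehicle-only wells, actives on both sides; inactive means the rest.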

What was measured:
F380Y = assay: modulators of BK channel variants, profiling panel, selectivity assay, cell-based, U2OS BacMam, thallium flux, beta subunits (AID 1259406); settings: at 30 µM;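 further: initial slope of Thallos dye fluorescence rise after thallium is added; log ratio against the mean of 0.3% DMSO vehicle wells on the same plate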
F380Y/beta1 = assay: as above; settings: at 30 µM
F380Y/beta2Delta = assay: as above; settings: at 30 µM
F380Y/beta4 = assay: as above; settings: at 30 µM
[1] = biological target: Calcium-activated potassium channel subunit alpha-1 (Homo sapiens) + Leucine-rich repeat-containing protein 26 (Homo sapiens) (UniProt Q12791+Q2I0M4); assay: as above; settings: F380Y/Slo1WT/gamma1, at 30 µM
Chain of Calcium-activated potassium channel subunit alpha-1 (Homo sapiens) + Leucine-rich repeat-containing protein 26 (Homo sapiens) (Q2I0M4 whole entry, looked up, one chain of several): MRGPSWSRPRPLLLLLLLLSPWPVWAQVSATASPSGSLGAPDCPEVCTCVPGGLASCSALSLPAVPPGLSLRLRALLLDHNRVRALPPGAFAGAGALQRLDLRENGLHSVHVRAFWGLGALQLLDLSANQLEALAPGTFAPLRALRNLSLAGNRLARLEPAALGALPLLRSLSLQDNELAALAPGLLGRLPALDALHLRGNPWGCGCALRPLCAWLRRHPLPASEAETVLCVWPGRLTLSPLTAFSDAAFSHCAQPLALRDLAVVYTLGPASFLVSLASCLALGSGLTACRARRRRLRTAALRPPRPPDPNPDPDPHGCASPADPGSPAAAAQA

R275C = assay: as above; settings: at 30 µM
R275C/beta1 = assay: as above; settings: at 30 µM
R275C/beta2Delta = assay: as above; settings: at 30 µM
R275C/beta4 = assay: as above; settings: at 30 µM
R275C/Slo1WT/beta2 = assay: as above; settings: at 30 µM
[2] = antimalarial activity against Dd2 strain (AID 2302;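 active means growth inhibition above 50% at the single 2 µM test dose, taken to imply half-maximal potency below 2 µM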;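 further: 0% = DMSO untreated growth and 100% = chloroquine plus artemisinin killed control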); settings: P. falciparum Dd2 in RBCs, LDH growth readout, 72 h; at 2 µM; stronger effect = higher value
[3] = HepG2 cytotoxicity, primary screen, cytotoxicity control for P. falciparum antimalarial project, cell-based, ATP luminescence (AID 2303;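 active means inhibition above 50%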;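 further: 0% = DMSO wells and 100% = digitonin-killed cells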); settings: HepG2 viability, 24-48 h, at 10 µM, stronger effect = higher value
[4] = biological target: L-lactate dehydrogenase (Plasmodium falciparum (isolate CDC / Honduras)) (UniProt Q27743); assay: PfLDH activity inhibition – cell lysate, 3D7 strain, counter-screen for P. falciparum growth inhibition project (AID 2304; call rule not given here;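 further: 0% = vehicle and 100% = reference inhibitor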); settings: P. falciparum 3D7 crude extract, LDH APAD/NBT absorbance; at 2 µM; stronger effect = higher value
Chain of L-lactate dehydrogenase (Plasmodium falciparum (isolate CDC / Honduras)) (Q27743 whole entry, looked up): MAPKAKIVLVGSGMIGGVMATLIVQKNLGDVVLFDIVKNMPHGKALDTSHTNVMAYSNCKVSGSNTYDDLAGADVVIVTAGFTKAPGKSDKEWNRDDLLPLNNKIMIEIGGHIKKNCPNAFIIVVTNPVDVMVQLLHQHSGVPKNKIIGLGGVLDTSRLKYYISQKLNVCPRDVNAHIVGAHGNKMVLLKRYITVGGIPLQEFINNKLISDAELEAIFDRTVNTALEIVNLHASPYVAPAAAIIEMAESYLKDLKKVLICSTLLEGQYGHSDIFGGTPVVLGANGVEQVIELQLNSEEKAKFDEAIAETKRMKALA

[5] = inhibition of 3D7 malaria parasite growth – strain 3D7 (AID 2306; call rule not given here;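 further: 0% = DMSO wells and 100% = chloroquine plus artemisinin control wells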); settings: P. falciparum 3D7 erythrocytic growth, LDH absorbance, 72 h; at 2 µM; stronger effect = higher value
[6] = biological target: Protein kinase 7 (PK7), Plasmodium falciparum 3D7 (PF3D7_0213400) (UniProt Q7YTF7); assay: inhibition of Plasmodium PK7 catalytic activity – biochemical, TCAMS antimalarial set, Kinase-Glo luminescence (AID 1159587; call rule not given here); settings: recombinant PfPK7, Kinase-Glo ATP depletion luminescence
Chain of Protein kinase 7 (PK7), Plasmodium falciparum 3D7 (PF3D7_0213400) (Q7YTF7 1-343): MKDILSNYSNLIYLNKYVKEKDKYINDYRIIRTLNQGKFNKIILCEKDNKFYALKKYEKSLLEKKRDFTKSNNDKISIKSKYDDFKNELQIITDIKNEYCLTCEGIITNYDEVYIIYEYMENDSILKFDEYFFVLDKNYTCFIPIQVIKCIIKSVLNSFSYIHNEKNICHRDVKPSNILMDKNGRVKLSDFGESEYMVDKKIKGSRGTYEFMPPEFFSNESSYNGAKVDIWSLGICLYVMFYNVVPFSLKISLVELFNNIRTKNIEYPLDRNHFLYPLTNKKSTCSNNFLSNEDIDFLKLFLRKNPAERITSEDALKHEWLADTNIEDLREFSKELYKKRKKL

Cc1nn(Cc2nnn(CC(=O)NN=Cc3ccc(Cl)cc3)n2)c(C)c1Br
inactive: log fold change Tl+ flux (F380Y) 0.0697 | log fold change Tl+ flux (F380Y/beta1) 0.0216 | log fold change Tl+ flux (F380Y/beta2Delta) 0.00259 | log fold change Tl+ flux (F380Y/beta4) -0.0438 | log fold change Tl+ flux [1] 0.0569 | log fold change Tl+ flux (R275C) 0.0224 | log fold change Tl+ flux (R275C/beta1) -0.0427 | log fold change Tl+ flux (R275C/beta2Delta) -0.045 | log fold change Tl+ flux (R275C/beta4) 0.011 | log fold change Tl+ flux (R275C/Slo1WT/beta2) 0.0426

CCN(CC)CCCOc1ccc(Nc2nccc(-c3c(-c4cccc(NC(=O)c5c(F)cccc5F)c4)nn4ccccc34)n2)cc1F
active: growth inhibition [2] 99% | inhibition [3] 86% | growth inhibition [5] 100%
inactive: inhibition [4] -5% | outcome [6]

CCOC(=O)c1cc(NC(=O)CC(C)(C)CC(=O)O)ccc1N1CCCCC1
inactive: log fold change Tl+ flux (F380Y) 0.0551 | log fold change Tl+ flux (F380Y/beta1) 0.0365 | log fold change Tl+ flux (F380Y/beta2Delta) 0.0312 | log fold change Tl+ flux (F380Y/beta4) 0.0131 | log fold change Tl+ flux [1] -0.0575 | log fold change Tl+ flux (R275C) 0.0216 | log fold change Tl+ flux (R275C/beta1) 0.0587 | log fold change Tl+ flux (R275C/beta2Delta) 0.0261 | log fold change Tl+ flux (R275C/beta4) 0.0168 | log fold change Tl+ flux (R275C/Slo1WT/beta2) 0.00209

Cc1nn(C)c2ncc(C(N)=O)c(Oc3ccc(Cl)cc3)c12
inactive: log fold change Tl+ flux (F380Y) -0.00628 | log fold change Tl+ flux (F380Y/beta1) -0.0132 | log fold change Tl+ flux (F380Y/beta2Delta) 0.0115 | log fold change Tl+ flux (F380Y/beta4) 0.049 | log fold change Tl+ flux [1] 0.0214 | log fold change Tl+ flux (R275C) -0.017 | log fold change Tl+ flux (R275C/beta1) 0.00427 | log fold change Tl+ flux (R275C/beta2Delta) 0.0253 | log fold change Tl+ flux (R275C/beta4) -0.0279 | log fold change Tl+ flux (R275C/Slo1WT/beta2) -0.0474

CCOC(=O)c1c(N)n(-c2ccc(Cl)cc2)c2nc3ccccc3nc12
inactive: log fold change Tl+ flux (F380Y) -0.0102 | log fold change Tl+ flux (F380Y/beta1) 0.0245 | log fold change Tl+ flux (F380Y/beta2Delta) -0.0247 | log fold change Tl+ flux (F380Y/beta4) 0.0204 | log fold change Tl+ flux [1] 0.0261 | log fold change Tl+ flux (R275C) -0.0291 | log fold change Tl+ flux (R275C/beta1) -0.0146 | log fold change Tl+ flux (R275C/beta2Delta) -0.0215 | log fold change Tl+ flux (R275C/beta4) 0.011 | log fold change Tl+ flux (R275C/Slo1WT/beta2) 0.0184

O=C(C(=NN=Cc1ccc2c(c1)OCO2)c1ccccc1)c1ccccc1
active: log fold change Tl+ flux (R275C) -0.163 | log fold change Tl+ flux (R275C/beta1) -0.3 | log fold change Tl+ flux (R275C/beta4) -0.138
inactive: log fold change Tl+ flux (F380Y) -0.0112 | log fold change Tl+ flux (F380Y/beta1) -0.00905 | log fold change Tl+ flux (F380Y/beta2Delta) -0.0268 | log fold change Tl+ flux (F380Y/beta4) -0.0584 | log fold change Tl+ flux [1] -0.0678 | log fold change Tl+ flux (R275C/beta2Delta) 0.000499 | log fold change Tl+ flux (R275C/Slo1WT/beta2) -0.0825

O=C(Nc1ccc(-n2ccc(C(F)(F)F)n2)cc1)C1=Cc2cc(Cl)ccc2OC1
inactive: log fold change Tl+ flux (F380Y) 0.0274 | log fold change Tl+ flux (F380Y/beta1) -0.019 | log fold change Tl+ flux (F380Y/beta2Delta) 0.0253 | log fold change Tl+ flux (F380Y/beta4) -0.0159 | log fold change Tl+ flux [1] -0.106 | log fold change Tl+ flux (R275C) -0.0271 | log fold change Tl+ flux (R275C/beta1) -0.0315 | log fold change Tl+ flux (R275C/beta2Delta) 0.035 | log fold change Tl+ flux (R275C/beta4) -0.0139 | log fold change Tl+ flux (R275C/Slo1WT/beta2) -0.0341

C#Cc1cccc(NS(=O)(=O)c2ccc(Cl)c(Cl)c2)c1
active: log fold change Tl+ flux (F380Y) 0.107 | log fold change Tl+ flux (F380Y/beta1) 0.533 | log fold change Tl+ flux (F380Y/beta2Delta) 0.116 | log fold change Tl+ flux (F380Y/beta4) 0.222 | log fold change Tl+ flux [1] 0.182 | log fold change Tl+ flux (R275C/beta1) 0.291 | log fold change Tl+ flux (R275C/beta2Delta) 0.158 | log fold change Tl+ flux (R275C/beta4) 0.196
inactive: log fold change Tl+ flux (R275C) -0.0107 | log fold change Tl+ flux (R275C/Slo1WT/beta2) -0.0633

CCc1nc2ccccc2nc1N1CCN(S(=O)(=O)c2ccc(Cl)cc2)CC1
inactive: log fold change Tl+ flux (F380Y) -0.00553 | log fold change Tl+ flux (F380Y/beta1) -0.0118 | log fold change Tl+ flux (F380Y/beta2Delta) -0.00426 | log fold change Tl+ flux (F380Y/beta4) -0.00719 | log fold change Tl+ flux [1] -1.3e-05 | log fold change Tl+ flux (R275C) 0.0269 | log fold change Tl+ flux (R275C/beta1) 0.0201 | log fold change Tl+ flux (R275C/beta2Delta) -0.0214 | log fold change Tl+ flux (R275C/beta4) 0.00696 | log fold change Tl+ flux (R275C/Slo1WT/beta2) -0.0158

COc1cccc(CC(=O)NC2CCN(c3nccc(C(F)(F)F)n3)CC2)c1
inactive: log fold change Tl+ flux (F380Y) -0.0079 | log fold change Tl+ flux (F380Y/beta1) -0.0102 | log fold change Tl+ flux (F380Y/beta2Delta) 0.00797 | log fold change Tl+ flux (F380Y/beta4) -0.0197 | log fold change Tl+ flux [1] -0.0334 | log fold change Tl+ flux (R275C) -0.0558 | log fold change Tl+ flux (R275C/beta1) -0.0259 | log fold change Tl+ flux (R275C/beta2Delta) -0.00912 | log fold change Tl+ flux (R275C/beta4) 0.0415 | log fold change Tl+ flux (R275C/Slo1WT/beta2) 0.0233

COC(=O)C(O)(c1ccc(NC(=O)c2ccc(Cl)c(Cl)c2)cc1)C(F)(F)F (stereo not given)
active: log fold change Tl+ flux (F380Y/beta1) 0.0948 | log fold change Tl+ flux (F380Y/beta4) 0.112 | log fold change Tl+ flux (R275C) 0.0903 | log fold change Tl+ flux (R275C/beta1) 0.216 | log fold change Tl+ flux (R275C/beta2Delta) 0.0948 | log fold change Tl+ flux (R275C/beta4) 0.263
inactive: log fold change Tl+ flux (F380Y) -0.0296 | log fold change Tl+ flux (F380Y/beta2Delta) -0.0715 | log fold change Tl+ flux [1] 0.0984 | log fold change Tl+ flux (R275C/Slo1WT/beta2) 0.0206

C#CC1(NC(=O)c2ccc(-c3ccc(CC)cc3)cc2)CCCCC1
inactive: log fold change Tl+ flux (F380Y) 0.0109 | log fold change Tl+ flux (F380Y/beta1) 0.0082 | log fold change Tl+ flux (F380Y/beta2Delta) 0.0141 | log fold change Tl+ flux (F380Y/beta4) 0.0366 | log fold change Tl+ flux [1] 0.047 | log fold change Tl+ flux (R275C) 0.0116 | log fold change Tl+ flux (R275C/beta1) -0.0162 | log fold change Tl+ flux (R275C/beta2Delta) -0.00151 | log fold change Tl+ flux (R275C/beta4) 0.0306 | log fold change Tl+ flux (R275C/Slo1WT/beta2) -0.00603

O=C(O)CC1(CC(=O)Nc2cccc3nsnc23)CCCCC1
inactive: log fold change Tl+ flux (F380Y) 0.0408 | log fold change Tl+ flux (F380Y/beta1) 0.0186 | log fold change Tl+ flux (F380Y/beta2Delta) 0.0387 | log fold change Tl+ flux (F380Y/beta4) 0.0555 | log fold change Tl+ flux [1] 0.00374 | log fold change Tl+ flux (R275C) 0.055 | log fold change Tl+ flux (R275C/beta1) 0.00874 | log fold change Tl+ flux (R275C/beta2Delta) 0.00584 | log fold change Tl+ flux (R275C/beta4) 0.0536 | log fold change Tl+ flux (R275C/Slo1WT/beta2) 0.0319
